High-throughput results deposited in PubChem by several laboratories.
CYP2C19 activ: increases human CYP2C19 enzyme activity. activation factor at 5 µM. AID 1025. recombinant CYP2C19, luciferin-H EGE luminescence; active compounds read high; 0 = fully inhibited enzyme, 1 = untreated enzyme. 96,000 tested, under 10 active;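 active = activation factor of at least 2 at 5 µM in the primary screen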;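 also: 0 = wells with 2.5 mM tranylcypromine and 1 = vehicle-only wells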
CYP2C19 inhib: inhibitors of human CYP2C19; CYP2C19 Supersomes, luciferin-H EGE luminescence, 30 min; actives 21% (n = 96,000); AID 778; P33261; inhibition, % at 5 µM;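 active = CYP2C19 inhibition above a set limit at 5 µM in the primary screen, cut at about 50% in these data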;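 also: plate controls were negative control wells for no effect and 2.5 mM tranylcypromine positive control for full effect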
CYP2C9 inh: inhibitors of human CYP2C9; P11712; CYP2C9 Supersomes, luciferin-H conversion, luminescence; inhibition, % at 5 µM; actives 20% (n = 96,000); AID 777;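 active = blocking of liver enzyme CYP2C9 beyond about 50% at 5 µM, limit read from the data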
Target sequence (P11712 whole entry, looked up): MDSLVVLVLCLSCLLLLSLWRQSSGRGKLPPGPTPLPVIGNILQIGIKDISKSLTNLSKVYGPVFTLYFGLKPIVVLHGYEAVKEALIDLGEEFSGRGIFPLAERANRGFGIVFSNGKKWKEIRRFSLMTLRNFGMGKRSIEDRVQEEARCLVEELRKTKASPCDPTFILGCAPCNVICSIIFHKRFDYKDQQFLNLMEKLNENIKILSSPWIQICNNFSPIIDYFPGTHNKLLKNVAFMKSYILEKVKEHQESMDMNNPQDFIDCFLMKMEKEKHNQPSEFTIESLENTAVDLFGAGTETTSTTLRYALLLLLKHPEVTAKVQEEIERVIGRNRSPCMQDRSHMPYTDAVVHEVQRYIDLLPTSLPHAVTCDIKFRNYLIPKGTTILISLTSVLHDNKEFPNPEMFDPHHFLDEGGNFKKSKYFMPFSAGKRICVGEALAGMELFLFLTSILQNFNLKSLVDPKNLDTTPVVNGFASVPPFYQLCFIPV
CYP2C9 activ: activators of human CYP2C9. P11712. recombinant CYP2C9, luciferin-H conversion, luminescence; active compounds read high; factor 1 = untreated enzyme, 0 = blocked. activation factor at 5 µM. actives 1.4% (n = 96,000). AID 1024;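 active = activation factor of 2 or more for CYP2C9 at a 5 µM dose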;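 also: 0 = sulfaphenazole-blocked wells and 1 = vehicle-only wells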
D1 mod: D1 dopamine receptor (human) allosteric modulation. P21728. HEK293 D1, CRE-luciferase, dopamine EC30 potentiation; actives deviate in either direction. B-score at 10 µM. actives 5.9% (n = 58,000);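 active = luminescence count or its row- and column-corrected plate score outside the 99.7% band of the plate's sample wells, on either side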
DAT uptake mod: human DAT dopamine uptake with cocaine, either direction; Q01959; LLC-PK1 hDAT cells, [14C]-dopamine uptake with cocaine IC80; actives deviate in either direction; B-score at 10 µM; actives 1.3% (n = 110,000); AID 449768;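 active = Z score or B-score, a plate-position-corrected score, falls beyond the plate's 99.7% confidence bounds, in either direction; inactive = both scores lie inside the 99.7% bounds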;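 also: scored against the spread of the other compound wells on the same plate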
An asterisk follows results filed as active. An excerpt weighted towards active compounds, which were near 28% of everything screened.

Cc1cccc2cc(CN(Cc3ccccc3)C(=O)N(C)C)c(=O)[nH]c12 was read as CYP2C19 activ 0.6, CYP2C19 inhib 45, CYP2C9 inh 40, CYP2C9 activ 0.6, D1 mod 0.39 and DAT uptake mod -1.2.
Screening COc1ccccc1N1CC(C(=O)OCC(=O)c2ccc(F)cc2)CC1=O (stereo unspecified) returned CYP2C19 activ 0.7, CYP2C19 inhib 26, CYP2C9 inh -64, CYP2C9 activ 1.6 and DAT uptake mod 0.29.
Screening COCCCn1c(SCC(=O)OC2CCCCC2)nnc1-c1ccco1 returned CYP2C19 activ 0.8, CYP2C19 inhib 22, CYP2C9 inh -123, CYP2C9 activ 2.2* and DAT uptake mod 1.
CC1CCN(C(=O)C2CCN(S(=O)(=O)c3cnc[nH]3)CC2)CC1 was read as CYP2C19 activ 1.1, CYP2C19 inhib -6, CYP2C9 inh 11, CYP2C9 activ 0.9, D1 mod 0.83 and DAT uptake mod 0.74.
`CCOCCCNC(=S)N1C2CCC1CC(NC(=O)NC13CC4CC(CC(C4)C1)C3)C2` (stereo unspecified) gave CYP2C19 activ 0.9, CYP2C19 inhib 7, CYP2C9 inh 6, CYP2C9 activ 0.9 and DAT uptake mod -0.18.
CCOC(=O)c1c(C)c(C(=O)NCc2cccnc2)c(C)n1CC was read as CYP2C19 activ 0.3, CYP2C19 inhib 70*, CYP2C9 inh 60*, CYP2C9 activ 0.4, D1 mod -0.029 and DAT uptake mod -0.11.
`COc1ccccc1C(=O)N1CCN(S(=O)(=O)c2ccccc2)CC1` gave CYP2C19 activ 0.1, CYP2C19 inhib 93*, CYP2C9 inh 52*, CYP2C9 activ 0.5, D1 mod -0.12 and DAT uptake mod 1.3.
`Clc1cccc(COn2c(-c3ccc(Cl)cc3Cl)nc3ncccc32)c1` gave CYP2C19 activ 0.1, CYP2C19 inhib 94*, CYP2C9 inh 91*, CYP2C9 activ 0.1 and DAT uptake mod -0.2.
`CC12CCC(C(=O)N(NC(=O)c3cc(Cl)ccc3O)C1=O)C2(C)C` (stereo unspecified) gave CYP2C19 activ 1.3, CYP2C19 inhib -28, CYP2C9 inh -10, CYP2C9 activ 1.1 and DAT uptake mod 0.08.
COc1cc2c(cc1NC(=O)c1cc(-c3cccnc3)nc3ccc(C)cc13)oc1ccccc12 was read as CYP2C19 activ 0.7, CYP2C19 inhib 31, CYP2C9 inh 75*, CYP2C9 activ 0.2 and DAT uptake mod -0.0097.
For O=c1c2ccccc2ncn1CCCSc1ccc(Cl)cc1 the results were CYP2C19 activ 0.8, CYP2C19 inhib 22, CYP2C9 inh 36, CYP2C9 activ 0.6 and DAT uptake mod 1.9.
For COc1ccc(C2NC(=O)c3ccccc3O2)c(OC)c1OC (stereo unspecified) the results were CYP2C19 activ 0.2, CYP2C19 inhib 85*, CYP2C9 inh 70*, CYP2C9 activ 0.3, D1 mod 0.82 and DAT uptake mod -0.091.
NC1=NC[C@H](Cc2ccccc2)N1CCCCC1CCCCC1 was read as DAT uptake mod -3*.
CCCn1nnnc1NC(=O)CSc1ccc(Cl)cc1 was read as CYP2C19 activ 0.2, CYP2C19 inhib 82*, CYP2C9 inh 66*, CYP2C9 activ 0.3, D1 mod -0.3 and DAT uptake mod -1.5.
Cc1cc(C)c(C(N)=O)c(NCCc2ccccc2)n1 was read as CYP2C19 activ 0.4, CYP2C19 inhib 56*, CYP2C9 inh 8, CYP2C9 activ 0.9, D1 mod -0.58 and DAT uptake mod 0.15.
CCOCCSC1=C(C#N)C(c2cccs2)C(C(C)=O)=C(C)N1 (stereo unspecified) was read as CYP2C19 activ 0.1, CYP2C19 inhib 90*, CYP2C9 inh 83*, CYP2C9 activ 0.2, D1 mod 0.42 and DAT uptake mod 0.12.
Screening Cc1ccc(CNC(=O)CS(=O)(=O)CC(=O)O)cc1 returned CYP2C19 activ 0.9, CYP2C19 inhib 7, CYP2C9 inh 6, CYP2C9 activ 0.9 and DAT uptake mod 0.86.
Screening O=C(NCc1ccco1)c1ccc(Oc2ccccc2)cc1 returned CYP2C19 activ 0.6, CYP2C19 inhib 45, CYP2C9 inh 27, CYP2C9 activ 0.7 and DAT uptake mod -0.093.
Cc1ccc2nc3c(cc2c1)c(NC(=O)C1CCCO1)nn3CC(C)C (stereo unspecified) was read as CYP2C19 activ 0.8, CYP2C19 inhib 22, CYP2C9 inh 31, CYP2C9 activ 0.7 and DAT uptake mod 1.9.
For Cc1ccc2nc(NC(=O)CN(C)S(=O)(=O)c3cccc4nsnc34)sc2c1 the results were CYP2C19 activ 0.8, CYP2C19 inhib 23, CYP2C9 inh 19, CYP2C9 activ 0.8, D1 mod -0.73 and DAT uptake mod -0.18.
For O=S(=O)(/N=C/c1c(O)ccc2ccccc12)c1cccs1 the results were CYP2C19 activ 0.8, CYP2C19 inhib 15, CYP2C9 inh 17, CYP2C9 activ 0.8 and DAT uptake mod -2.5.
